High-throughput results (PubChem)
Hits are enriched below; roughly 3.5% of the tested compounds scored in any of these assays.
MITF inh: inhibitors of human MITF. AID 1259374. AlphaScreen MITF homodimerization, bead proximity signal. hit rate 0.91% among 650,000. inhibition, % at 2.6 µM; in the data active = inhibition above about 50%;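 note: 0% = vehicle wells with protein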
Target sequence (O75030 whole entry, looked up): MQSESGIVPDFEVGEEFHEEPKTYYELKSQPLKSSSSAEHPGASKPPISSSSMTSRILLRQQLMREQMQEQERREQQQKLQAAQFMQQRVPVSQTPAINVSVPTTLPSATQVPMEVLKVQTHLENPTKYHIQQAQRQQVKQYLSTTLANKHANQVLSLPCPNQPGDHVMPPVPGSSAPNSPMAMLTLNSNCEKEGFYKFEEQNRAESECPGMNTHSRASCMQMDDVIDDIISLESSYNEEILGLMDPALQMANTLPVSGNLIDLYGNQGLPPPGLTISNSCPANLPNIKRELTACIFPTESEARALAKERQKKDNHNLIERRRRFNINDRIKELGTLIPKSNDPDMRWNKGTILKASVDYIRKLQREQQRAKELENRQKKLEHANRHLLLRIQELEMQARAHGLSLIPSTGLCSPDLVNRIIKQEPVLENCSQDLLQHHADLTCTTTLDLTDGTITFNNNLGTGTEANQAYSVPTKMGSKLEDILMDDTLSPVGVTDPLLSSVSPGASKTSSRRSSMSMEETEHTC
GPR151 activ: activators of human GPR151; Q8TDV0; PathHunter beta-arrestin GPR151 cells, luminescence; activation, % at 11.2 µM; hit rate 1% among 650,000; AID 1508602; in the data active = activation above about 4.9%;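 note: 0% = median of compound wells and 100% = cells with positive control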
FBW7 act: activators of human E3 ligase FBW7. Q969H0. normalized activity (activation), % at 26.1 µM. AlphaScreen FBW7–phospho-cyclin E peptide binding, activator screen. hit rate 0.13% among 650,000. AID 1259310; in the data active = normalized activity above about 1.9%;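 note: purified mutant Fbw7 with reduced substrate affinity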
TEAD-YAP inh: TEAD-YAP interaction inhibition | HEK-TIYL cells, TEAD-Gal4/YAP UAS-luciferase luminescence | inhibition, % at 9.12 µM | hit rate 1.4% among 640,000 | AID 1259422; in the data active = inhibition above about 32%;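 note: 0% = median of test compound wells and 100% = reference inhibitor wells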
GPR151 conf act: human GPR151 activation, confirmation screen | shares compounds with GPR151 activ | GPR151 PathHunter beta-arrestin cells, luminescence, 90 min; % of EA-reagent control over plate median | AID 1508609 | 6,700 tested, under 10 active | activation, % at 11.2 µM;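 active = mean percent activation across replicates above the confirmation screen cutoff of 4.91%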
GPR119 counter: GPR119 activation, counter-screen for GPR151 activators. shares compounds with GPR151 activ. GPR119 PathHunter beta-arrestin cells, luminescence, 90 min; 0 = compound-well median, 100 = enzyme-acceptor control. activation, % at 11.2 µM. hit rate 0.3% among 6,700;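 active = mean percent activation in the counterscreen above 29.09%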;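 note: counterscreen on off-target GPR119 to flag nonselective hits from the GPR151 activator screen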
Active calls of the source: *; · = no result given.

SMILES | MITF inh | GPR151 activ | FBW7 act | TEAD-YAP inh | GPR151 conf act | GPR119 counter
CCOc1cc(CN2CCN(C(=O)c3cccc(Cl)c3)CC2)ccc1OC | 21 | 0 | 0 | 2 | · | ·
CC(=O)N1c2ccc(S(=O)(=O)N3CCCC3C(=O)Nc3cccc(C)n3)cc2CC1C (stereo not given) | 6 | 1 | 0 | 7 | · | ·
CN1C(=O)/C(=c2\sc3nc(=O)c(Cc4ccccc4)nn3c2=O)c2ccccc21 | 15 | 5.5* | 0 | 3 | 0 | 4
Nc1nc(SCc2cn3cc(Br)ccc3n2)n[nH]1 | 10 | 7.6* | 0 | -8 | 0 | -6
CC1CN(CC(O)COc2ccc(S(=O)(=O)N3CCCC3)cc2[N+](=O)[O-])CC(C)O1 (stereo not given) | 29 | 5.7* | 0 | 15 | 1 | -3
O=C1c2ccccc2CCC1Sc1nc2sc3c(c2c(=O)n1-c1ccc(Br)cc1)CCC3 (stereo not given) | -8 | 1 | 0 | -8 | · | ·
O=C(c1ccco1)N1CCCC(c2nc(-c3ccncc3)ncc2-c2ccccc2)C1 (stereo not given) | 17 | 0 | 0 | 5 | · | ·
CC(=O)Nc1ccc(/C=C(\c2nc3ccccc3[nH]2)S(=O)(=O)c2ccccc2)cc1 | 6 | 6.6* | 0 | -3 | 0 | 3
COc1cc(C2C(C#N)=C(N)Oc3n[nH]c(-c4ccc(Cl)s4)c32)ccc1O (stereo not given) | -10 | 1 | 0 | 4 | · | ·
COc1cc2c(cc1NC(=O)c1cccc([N+](=O)[O-])c1)oc1ccccc12 | 8 | 6.9* | 0 | -1 | 1 | 0
N#Cc1cccc(NC(=O)Cc2ccccc2)c1 | 18 | 7.6* | 0 | 4 | 0 | -4
COC(=O)C1=C(C)N(C)C(C)=C(C(=O)OC)C1c1ccc(F)c(Br)c1 | 3 | 5.2* | 0 | 4 | 0 | 5
Cc1ccc(CNC(=O)C(C)SCc2ccccc2)cc1 (stereo not given) | -7 | 8.1* | 0 | -2 | 0 | 12
O=C(O)c1cc2ccccc2nc1Cl | 12 | -1 | 0 | 3 | · | ·
Cn1nccc1Nc1nc(C(=O)Nc2ccccc2)cs1 | 9 | 5.6* | 0 | -14 | 0 | -7
CCOc1cc(C=C(C#N)C#N)cc(Br)c1OCC | 6 | 2 | 0 | 0 | · | ·
O=C1C(c2ccc(F)cc2)N(C2CCCCC2)C(=O)CN1C1CCCCCC1 (stereo not given) | 6 | 8.6* | 1 | 11 | 3 | 9
Cc1ccc(F)c(CN[C@H]2C[C@H]3C(=O)N[C@@H](Cc4c[nH]c5ccccc45)C(=O)N3C2)c1 | 0 | 0 | 0 | -3 | · | ·
CCCN(CCC)Cc1c(C(=O)O)nnn1-c1nonc1N | 8 | 6.0* | 0 | 0 | -1 | -4
CCN(C(=O)CSc1nnc(-c2ccco2)o1)C1CCS(=O)(=O)C1 (stereo not given) | -3 | 12* | 0 | -10 | 1 | 4
O=C1c2cccc([N+](=O)[O-])c2C(=O)N1CN1CCCc2ccccc21 | 3 | -1 | 0 | 2 | · | ·
Cc1ccc(OCCNC(=O)C(=O)Nc2ccccc2F)cc1C | 1 | 5.2* | 0 | 1 | 1 | -3
COc1cc2[nH]c(=S)nc(NCCCN3CCCC3)c2cc1OC | -3 | 1 | 0 | -2 | · | ·
O=c1c2c(-c3ccccc3)csc2nc2c3ccccc3c(N3CCN(CCO)CC3)nn12 | -1 | -1 | 0 | 4 | · | ·
O=C(c1ccccc1)N1CCN(C(=O)c2cc3c(s2)CCCCC3)CC1 | 8 | -1 | 0 | 2 | · | ·
SMILES | MITF inh | GPR151 activ | FBW7 act | TEAD-YAP inh | GPR151 conf act | GPR119 counter
O=C(NC(=S)N1CCCCC1)c1ccc2c(c1)OCO2 | 7 | 0 | 0 | -19 | · | ·
COc1ccccc1C(=O)NNC(=O)c1ccc(I)cc1 | -7 | 0 | 0 | -8 | · | ·
Oc1c(C=Nc2ccc(Cl)cc2)sc2ccccc12 | 16 | 0 | 0 | 10 | · | ·
Cc1ccc(C(C)C)c(OCCCCn2ccnc2)c1 | 20 | 1 | 0 | -1 | · | ·
COc1ccc2c(c1)c(CC(=O)Nc1nnc(C)o1)c(C)n2C(=O)c1ccc(Cl)cc1 | 13 | 5.7* | 0 | 9 | 1 | 2
COC(=O)c1ccccc1OCCOc1ccccc1C(=O)OC | 9 | 5.6* | 1 | -11 | 0 | 11
O=C(CC1(c2ccccc2)CC(=O)N(Cc2cccnc2)C1=O)N1CC[C@@H]2CCCC[C@H]2C1 (stereo not given in full) | 3 | 9.5* | 0 | -4 | -1 | -2
Cc1ccc(OCC(=O)N(C)C2CCCCC2)cc1C | -5 | 5.0* | 0 | -73 | -1 | 7
Oc1cccc(Nc2nc(N3CCOCC3)c3ccccc3n2)c1 | -13 | 0 | 0 | 1 | · | ·
COc1ccc(CCNC(=O)CCc2nc3cccnc3n2-c2ccccc2)c(OC)c1 | -1 | 5.1* | 0 | 4 | 0 | 0
COc1cc(/C=c2\sc3nc(-c4ccc(F)cc4)nn3c2=O)ccc1OC(C)=O | 2 | 1 | 0 | 4 | · | ·
CC(C)CN1CCN(Cc2cccc3nccnc23)CC1CCO (stereo not given) | -1 | 0 | 0 | -5 | · | ·
COc1cc(Cl)c(S(=O)(=O)N2CCN(Cc3ccccc3)CC2)cc1Cl | 11 | 6.5* | 0 | 5 | 0 | -17
O=C(NC1CC1)c1ccc(-c2nc(NCc3nc4ccccc4[nH]3)c3ncn(-c4ccccc4)c3n2)cc1 | -1 | 5.0* | 1 | 73* | 0 | 4
CCOc1ccc(C2=C/C(=C/c3cccs3)C(=O)O2)cc1 | 4 | 5.8* | 0 | 1 | -1 | 12
COc1ccc(-c2csc3ncnc(SCc4c(C)noc4C)c23)cc1 | -16 | 8.1* | 0 | -3 | 0 | -4
CC(C)c1nc(CNc2nc3nonc3nc2N(C)C)cs1 | 15 | 6.8* | 0 | 3 | -1 | -8
COc1ccccc1-c1nnc(SCc2nc3ccccc3[nH]2)n1C | 7 | 0 | 0 | 7 | · | ·
FC(F)(F)c1cccc(NC(=S)N2CCSC2c2ccc(Br)cc2)c1 (stereo not given) | -12 | 6.4* | 0 | -5 | 1 | -2
Cc1c(C(=O)C(=O)N2CCC(C)CC2)c2ccccc2n1C | 2 | 0 | 0 | -8 | · | ·
COC(=O)c1ccc2c(=O)n(CCc3ccc(OC)c(OC)c3)c(SCC(=O)Nc3cc(C)on3)nc2c1 | -3 | 5.8* | 0 | -2 | 0 | -8
Cc1nc(N)sc1C(=O)N/N=C/c1c(F)cccc1Cl | 1 | -2 | 0 | -10 | · | ·
CC1(C)OC2OC(C(=O)NCCCO)C3OC(C)(C)OC3C2O1 (stereo not given) | 3 | 0 | 0 | -2 | · | ·
